Measurements from PubChem BioAssay AID652070 (Broad Institute, 2013).
Inconclusive results are not listed. Active and inactive are the calls of the source. The rule behind the calls is not given here.

test: caspase 3/7 activation in HT29 HRAS cells, mechanism study for HRAS target identification, cell-based, caspase 3/7 luminescence, multiple timepoints, dry powder (AID 652070); conditions: apoptosis; max activity: measured here: third timepoint caspase 3/7, at 0.068 µM, stronger effect = higher value unless noted; series mostly up to 35 µM

**Q.** For `Cc1onc(C(=O)N2CCN(C(c3ccc(Cl)cc3)c3ccc(OCCOCCOCCNC(=O)OC(C)(C)C)cc3)CC2)c1[N+](=O)[O-]` (configuration not stated), which max activity is on record?
**A.** 22.2% [measured here: third timepoint caspase 3/7, at 0.0001 µM, stronger effect = higher value]

**Q.** What about the outcome of the same molecule?
**A.** inactive

**Q.** Which outcome does the source give for `COc1ccc(N(C(=O)CCl)C(C(=O)NCCc2ccccc2)c2cccs2)cc1Cl` (configuration not stated) here?
**A.** inactive

**Q.** And the max activity?
**A.** 22.2% [measured here: third timepoint caspase 3/7, at 8 µM, stronger effect = higher value]

**Q.** What does the source list for `Cc1onc(C(=O)N2CCN(C(c3ccc(Cl)cc3)c3ccc(Cl)cc3)CC2)c1[N+](=O)[O-]`?
**A.** max activity: 13.3% [measured here: third timepoint caspase 3/7, at 0.0001 µM, stronger effect = higher value]; outcome: inactive

**Q.** What does the source list for `CO[C@H]1C[C@@H]2CC[C@@H](C)[C@@](O)(O2)C(=O)C(=O)N2CCCC[C@H]2C(=O)O[C@H]([C@H](C)C[C@@H]2CC[C@@H](O)[C@H](OC)C2)CC(=O)[C@H](C)/C=C(\C)[C@@H](O)[C@@H](OC)C(=O)[C@H](C)C[C@H](C)/C=C/C=C/C=C/1C`?
**A.** outcome: inactive; max activity: 31.1% [measured here: third timepoint caspase 3/7, at 35 µM, stronger effect = higher value]

**Q.** Which results are given for `CCC(=O)N(c1ccc(OC)c(Cl)c1)C(C(=O)NCCc1ccccc1)c1cccs1` (configuration not stated)?
**A.** max activity: 17.8%; outcome: inactive

**Q.** Which results are given for `O=C(NCCOCCOCCOc1ccc(N(C(=O)CCl)C(C(=O)NCCc2ccccc2)c2cccs2)cc1Cl)c1ccc(COC2C#CCCCCC2)cc1` (configuration not stated)?
**A.** outcome: inactive; max activity: 24.4%
